High-throughput results (PubChem)
DPM-DC inhibit: S. pneumoniae DPM-DC inhibitors, primary screen, biochemical, PK/LDH-coupled NADH fluorescence; diphosphomevalonate decarboxylase (Streptococcus pneumoniae D39); calls only at 10 µM; purified DPM-DC; 65,000 tested, 0.49% active; AID 556, 2006;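 active = the 320 compounds with the highest percent inhibition in the single-dose primary screen, excluding strongly autofluorescent ones, cut at about 32% in these data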;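 note: kinetic rate of NADH fluorescence loss reporting ADP formed by the decarboxylase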
Spn MK inh: S. pneumoniae MK inhibitors, primary screen, biochemical, PK/LDH-coupled NADH absorbance | mevalonate kinase [Streptococcus pneumoniae D39] | purified MK, PK/LDH-coupled NADH absorbance 340 nm | inhibition, % at 10 µM | 65,000 tested, 0.48% active | AID 555, 2006;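 active = ranked among the strongest by inhibition in the single 10 µM screen, a fixed top-ranked set picked for dose follow-up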
A340 absorber: compound light absorbance at 340 nm, profiling panel, artefact control, biochemical, MLSMR library, data from PS, PMK, MK assays. fold change at 10 µM. 65,000 tested, under 10 active. compound absorbance at 340 nm, fold over control;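 active = at 10 µM dose, initial 340 nm absorbance at least 2 fold that of control wells; inactive = change under 2 fold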;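 note: initial absorbance extrapolated from kinetic A340 decline of NADH oxidation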
Autofluor 339: intrinsic fluorescence of library compounds, ex339/em460 – biochemical, MLSMR library, data from DPM-DC assay, artefact control, profiling panel. compound autofluorescence, ex339/em460 nm, NADH buffer; hits give high values; 1 = no-compound wells, NADH background. fluorescence fold increase at 10 µM. 65,000 tested, 5.5% active. AID 709, 2007;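 active = at 10 µM, mean starting fluorescence two-fold or more over control wells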;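 note: signal is the first read of a kinetic run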
Spn PMK inh: S. pneumoniae PMK inhibitors, primary screen, biochemical, mevalonate pathway, pilot trial included; inhibition, % at 10 µM; purified PMK, PK/LDH-coupled NADH absorbance 340 nm; 65,000 tested, 0.49% active; phosphomevalonate kinase (Streptococcus pneumoniae D39);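 active = top-ranked compounds by inhibition in the single 10 µM screen, taking a fixed number of the strongest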;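 note: 0% = full reaction with DMSO carrier and 100% = background rate without enzyme reaction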
NADH enzymes: inhibitors of PK/LDH coupling enzymes, profiling panel, artefact control, biochemical, MLSMR library | coupled PK/LDH NADH assays, four targets | AID 774, 2007 | IC50, µM (series often up to 10 µM), for inactives: at the top dose inhibition | 65,000 tested, 0.02% active;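 active = single-dose screening hits from any of four coupled enzyme assays that gave an IC50 when retested across doses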;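 note: the DPM-DC format reads NADH fluorescence rather than 340 nm absorbance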
The depositor's hits bear a star; i = inactive; · = no result given; + = active, no number. Shown are actives, neighbours in structure and some others; about 6.3% of the full set was active somewhere.

SMILES | DPM-DC inhibit | Spn MK inh | A340 absorber | Autofluor 339 | Spn PMK inh | NADH enzymes
CCOC(=O)N1CCC(NC(=O)CSc2cc(=O)n(C)c3ccccc23)CC1 | + | 35 | 1.1 | 1.7 | 42* | 38%
COc1ccc(-c2nnn(CCc3nn[nH]n3)n2)cc1OC | i | 0 | 0.98 | 1.1 | 7 | 1%
O=C(O)c1ccc2cc[nH]c2c1 | i | 9 | 1 | 1.1 | 10 | 8%
COC(=O)CSCc1nc2ccccc2[nH]c1=O | i | 7 | 1.1 | 1.5 | 8 | 12%
CCCN1CCN(C(=O)c2cccc3c2C(=O)N(CCOC)C3)CC1 | i | 7 | 1 | 1.1 | 3 | 3%
COc1ccc2[nH]c(=O)c(CNC3CCCCC3)cc2c1 | · | 7 | 1 | 2.7* | 7 | 3%
C=CCn1c(=N)c(C(=O)OC)cc2c(=O)n3cccc(C)c3nc21 | · | 2 | 1 | 3.8* | 20 | 11%
CC12C(=O)N(c3nccs3)C(=O)C1C1C=CC2C1 (stereo not drawn) | i | 4 | 1 | 1.1 | 0 | 3%
CCC(=O)N[C@@H]1CC(C(C)(C)NC(=O)CC)CC=C1C (stereo partly drawn) | i | 2 | 0.97 | 1 | 9 | 3%
COc1ccc(NC(=O)CSC2CC(=O)N(c3ccc4c(c3)OCCO4)C2=O)cc1 (stereo not drawn) | i | 4 | 1 | 1.1 | 4 | 3%
CCOc1ccccc1-c1nc2c([nH]1)c(=O)n(C)c(=O)n2C | i | 0 | 1.1 | 2.9* | 9 | 8%
CSc1ccccc1NC(=O)COc1ccc(S(=O)(=O)N2CCCC2)cc1 | i | 1 | 1 | 1.1 | 3 | 1%
COc1cc2nc(N3CCN(C(=O)C4CCCO4)CC3)nc(N)c2cc1OC (stereo not drawn) | · | 3 | 1.1 | 3.9* | 9 | 6%
CC(C)CC(=O)Nc1ccc2oc(-c3cccnc3)nc2c1 | · | 8 | 1.1 | 2.2* | 0 | 4%
Cc1cc(C)n2nc(NCc3cccc(Br)c3)nc2n1 | · | 8 | 1.1 | 3.6* | 11 | 10%
c1ccc(-c2cc3c(-n4cccc4)ncnc3o2)cc1 | i | 1 | 1.1 | 3.2* | 5 | 2%
COc1cc(OC)c2c(C)cc(=O)oc2c1 | · | 13 | 1 | 3.8* | 14 | 14%
CN(C)CCNC(=O)c1ccc(COCC(F)(F)F)cc1 | i | 8 | 0.99 | 1 | 1 | 3%
O=C(CSCc1cccc(F)c1)N1CCN(c2ccccc2)CC1 | i | 7 | 1 | 1 | 25* | 12%
Cc1ccc(-c2nc(C#N)c(NCc3ccco3)o2)cc1 | · | 2 | 1 | 3.7* | 18 | 10%
CCCOc1ccc(N2C(=O)CC(N3CCC(c4nncn4CC)CC3)C2=O)cc1 (stereo not drawn) | i | 10 | 1 | 1.1 | 6 | 5%
Cc1ccccc1-c1nnc(-c2ccc(Br)cc2)o1 | i | 5 | 1 | 1.1 | 7 | 4%
CN(C)c1ccc(-c2nn3c(-c4ccccc4Cl)nnc3s2)cc1 | · | 6 | 1.1 | 3.3* | 0 | 3%
O=C(Nc1ccc(Nc2ccccc2)cc1)c1ccco1 | i | 13 | 1.2 | 1.1 | 0 | 10%
CC(C)(C)NCc1cccn1-c1sc2c(c1C#N)CCCC2 | i | 49* | 1.1 | 1.1 | 0 | 16%
SMILES | DPM-DC inhibit | Spn MK inh | A340 absorber | Autofluor 339 | Spn PMK inh | NADH enzymes
N#Cc1nc(-c2cccc3ccccc23)oc1NCCN1CCOCC1 | · | 13 | 1.1 | 3.6* | 15 | 14%
Cc1ccc2[nH]c3c(c2c1)CCc1cn[nH]c1-3 | i | 3 | 0.99 | 1.8 | 12 | 6%
CCCCCCOC(=O)C(C#N)c1nc2ccccc2nc1N1CCCCC1 (stereo not drawn) | i | 3 | 1 | 1.1 | 13 | 4%
CCOc1ccc2[nH]c(=O)c(CN(Cc3ccc(F)cc3)C(=O)c3ccco3)cc2c1 | i | 6 | 1 | 1.7 | 1 | 8%
CC(=O)Nc1ccc(S(=O)(=O)N2CCN(c3nc(NC4CCCC4)c4ccccc4n3)CC2)cc1 | · | 2 | 1.1 | 2.2* | 9 | 6%
CCOC(=O)CSc1nnc(CNC(=O)c2ccc(OC)cc2OC)n1-c1ccc(OC)cc1 | i | 0 | 1 | 1.1 | 16 | 5%
COc1ccc(OC)c(NC(=O)CSc2nnc(N)s2)c1 | i | 9 | 1.1 | 1.1 | 5 | 5%
CCn1c(C(=O)Nc2ccsc2C(=O)OC)cc2sc(Cl)cc21 | · | 26 | 1.1 | 2.1* | 0 | 13%
N#C/C(=C(/O)COC(=O)CCc1ccc(S(=O)(=O)N2CCOCC2)cc1)c1nc2ccccc2[nH]1 | i | 75* | 1.1 | 1.5 | 20 | 34%
c1cc2c3c(cccc3c1)NC1(CCCCCC1)N2 | · | 11 | 1.1 | 3.8* | 7 | 9%
COc1ccccc1N1C(=O)N(C(C)=O)C2C1Nc1ccccc1N2C (stereo not drawn) | i | 1 | 1 | 1.2 | 1 | 1%
CCOc1ccccc1-c1nc(C(N)=O)c2[nH]c(=O)n(-c3ccccc3)c2n1 | i | 0 | 1.1 | 3* | 11 | 8%
CCCn1c(SCC#N)nc2c(c1=O)C1(CCCC1)Cc1ccccc1-2 | i | 0 | 1.1 | 1 | 9 | 3%
CC(C)Cn1cc(C(=O)NCCCN2CCCC2=O)c2c3ccccc3n(C)c2c1=O | i | 7 | 1 | 3.9* | 17 | 14%
CCc1ccc(NC(=O)c2ccc3c(c2)C(=O)N(Cc2ccco2)C3=O)cc1 | i | 3 | 1.1 | 1.2 | 1 | 1%
Cc1ccc2oc(=O)c3cc(C(=O)NCCN4CCN(C)CC4)sc3c2c1 | · | 9 | 1.2 | 2.2* | 9 | 9%
COCCOC(=O)C1=C(C)NC2=C(C(=O)CC(C)(C)C2)C1c1cccnc1 (stereo not drawn) | · | 11 | 1.1 | 3.8* | 11 | 11%
CCOc1cc(C2C(C(=O)OCC(C)C)=C(C)N=C3SCCC(=O)N32)ccc1OC(C)=O (stereo not drawn) | i | 0 | 1.1 | 1.1 | 19 | 7%
Nc1c(C(=O)NC2CCCC2)sc2nc(-c3cccs3)ccc12 | + | 5 | 1.1 | 2.8* | 5 | 17%
O=C(CSc1nc2ccccc2c(=O)n1Cc1ccco1)c1ccccc1 | i | 6 | 0.98 | 1.1 | 10 | 5%
COc1ccccc1-c1cc(C(=O)Nc2ccc(F)cc2F)no1 | i | 12 | 1 | 2.1* | 11 | 8%
O=C(Nc1ccccc1)N(C1=NCCC1)c1ccc(OC(F)F)cc1 | i | 0 | 0.99 | 1.1 | 4 | 1%
O=C(CSc1nnc(-c2cccs2)n1CC1CCCO1)c1cc2ccccc2o1 (stereo not drawn) | i | 9 | 1.1 | 1.1 | 12 | 7%
